Compound activity: PubChem BioAssay, Broad Institute
BL2 CD40 inh: inhibitors of CD40-induced NF-kB signaling, primary screen, BL2 cells, luciferase reporter, single point. CD40L-induced, 4 h. inhibition, % at 10 µM. 0.94% of 83,000 active;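 active means mean inhibition of at least 50% with a set share of replicates also reaching that level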;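 further: 0% = neutral control wells and 100% = IKK inhibitor VII at 50 µM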
Starred values were filed as active, the others as inactive; + = active, no number; [ ] = remark or other dose. Shown is part of a subset that was picked to be rich in hits.

SMILES	BL2 CD40 inh
O=C(c1cccnc1)N1CC(=O)N2[C@H](CO)[C@@H](c3ccc(-c4ccccc4F)cc3)[C@H]2C1	4[25 µM]
C[C@H]1CCCCO[C@H](CN(C)S(=O)(=O)c2ccc(F)cc2)[C@@H](C)CN([C@@H](C)CO)C(=O)c2cc(NS(=O)(=O)c3ccc(Cl)cc3)ccc2O1	2
CCN(CC)c1c([N+](=O)[O-])ncn1C	4
CCOC(=O)c1cc2c(=Cc3ccc(N(C)C)cc3)c3ccccc3n2[n+]1C	24
CCCN(C)C[C@H]1OCc2cnnn2CCCC(=O)N([C@@H](C)CO)C[C@H]1C	-4[25 µM]
NC1=CC(=O)C(=O)c2ccccc21	-12
Cc1cc(-c2nc3ccccc3o2)c2ccccc2n1	-29
COc1ccc(-c2ccc([C@H]3[C@@H](CO)N4CCCCN(C(=O)c5ccc6c(c5)OCO6)C[C@H]34)cc2)cc1	16
C[C@@H]1CN([C@@H](C)CO)C(=O)c2cc(NS(=O)(=O)c3ccc(Cl)cc3)ccc2O[C@@H](C)CCCCO[C@@H]1CN(C)Cc1ccncc1	21[25 µM]
C[C@H]1CN([C@@H](C)CO)C(=O)c2cc(NS(=O)(=O)c3ccc(Cl)cc3)ccc2O[C@@H]1CN(C)C(=O)Nc1ccc2c(c1)OCO2	-13
CCCNC(=O)N1CC2(CCN(CC3CCCC3)CC2)c2c(n(C)c3cc(OC)ccc23)[C@@H]1CO	9
COc1cccc(S(=O)(=O)N(C)C[C@H]2OCc3ccccc3-c3ccccc3C(=O)N([C@H](C)CO)C[C@@H]2C)c1	8[25 µM]
O=C(NCc1ccc(F)cc1)[C@@H]1N[C@@H]2c3ccc(-c4ccccc4)c(=O)n3C[C@@H]2[C@H]1CO	5[25 µM]
O=C(NCC[C@H]1CC[C@H](NS(=O)(=O)Cc2ccccc2)[C@@H](CO)O1)C1CCCC1	4
c1cc2c(cc1C1=Nn3c(nnc3C3CCCCC3)SC1)OCO2	8
O=C(c1ccccn1)N1C[C@@H]2N[C@H](C1)C2c1ccc(-c2ccccc2F)cc1 (stereo not given in full)	20[25 µM]
N#C[C@H]1[C@H](c2ccccc2C2=CCCCC2)[C@@H](CO)N1S(=O)(=O)c1ccccc1	60*[25 µM]
COc1ccc(CCNC(=O)c2cccc(S(=O)(=O)N3CCCC3)c2)cc1	5
CCS(=O)(=O)c1c([N+](=O)[O-])ncn1C	95*
CCOC(=O)c1[nH]c(=S)n(-c2ccccc2)c1C(=O)OCC	22
CCN(CC)CCn1c2ccccc2c(=O)c2c(O)ccc(O)c21	-12
O=C(O)CCC(=O)Nc1ccc(Br)c(Cl)c1	36*
Cc1cc(NC(=O)c2ccc3c(c2)OCCO3)no1	79*
COc1cccc(C#Cc2ccc([C@H]3[C@H](CO)N4C(=O)CN(C(=O)Cc5cccnc5)C[C@@H]34)cc2)c1	6[25 µM]
CC1CCN(Cc2nc(Cl)c3c4c(sc3n2)CCC4)CC1	-5
SMILES	BL2 CD40 inh
CC(C)NC(=O)N(C)C[C@@H]1Oc2ccc(N(C)C)cc2C(=O)N(C)C[C@@H]1C	-25
O=c1[nH]c(C(F)(F)F)nc2ccccc12	-8
CN1c2ccc(Br)cc2[C@H]2[C@H](CCN2C(=O)C2CCCC2)[C@@H]1CO	-4
CN1CCN(C(=O)CCN2C(=O)/C(=C\c3ccc(F)cc3)SC2=S)CC1	24
O=C(C1CCCCC1)N1C[C@H]2[C@@H](c3ccccc31)[C@H](CO)N2C(=O)c1ccccc1F	-11[25 µM]
O=C(c1ccccn1)N1C[C@H]2[C@@H](c3ccccc31)[C@@H](CO)N2C(=O)C1CCCCC1	-7[25 µM]
COc1ccccc1NC(=O)N(C)C[C@@H]1OCc2ccccc2-c2c(n(C)c3ccccc23)C(=O)N([C@H](C)CO)C[C@H]1C	6
CC(=O)c1cc(-c2ccccc2)n(CC(=O)NCc2cccs2)c1C	54*
N#C[C@H]1[C@H](c2ccc(C3=CCCC3)cc2)[C@@H](CO)N1C(=O)NC1CCCC1	10
COc1ccc2c3c([nH]c2c1)[C@@H](CO)N(Cc1ccccn1)CC31CCN(C(C)=O)CC1	-10[25 µM]
N#C[C@@H]1N[C@H](CO)[C@H]1c1ccc(C#CC2CCCC2)cc1	13
CC(C)NC(=O)Nc1ccc2c(c1)C(=O)N([C@H](C)CO)C[C@H](C)[C@@H](CN(C)C(=O)C1CCCCC1)OCCCC[C@@H](C)O2	-12[25 µM]
COC(=O)C1C(C(=O)OC)C1(c1ccccc1)c1ccccc1 (stereo not given)	3
C/C=C/c1ccc(C2[C@@H]3CN(C(=O)Nc4ccccc4F)C[C@H]2N3)cc1 (stereo not given in full)	-4[25 µM]
CCCCCCCCN1C(=O)C(C(C)=O)=C(C)C1(C)O (stereo not given)	5[25 µM]
Cc1noc(C)c1NC(=O)N(C)C[C@H]1OCc2ccccc2-c2ccccc2C(=O)N([C@@H](C)CO)C[C@@H]1C	-19[25 µM]
CS(=O)(=O)Nc1ccc2c(c1)[C@@H]1C[C@H](CC(=O)NC3CCCC3)O[C@H](CO)[C@@H]1O2	-5[25 µM]
C[C@@H](NC(=O)[C@H]1[C@H](CO)[C@H]2Cn3c(cccc3=O)[C@H]2N1CC1CCCC1)c1ccccc1	-6
CN(C)CC(=O)Nc1ccc2c(c1)[C@@H]1C[C@@H](CC(=O)N3CCCCC3)O[C@H](CO)[C@@H]1O2	6[25 µM]
COCCOC(=O)C1=C(C)NC(C)=C(C(=O)OC(C)C)C1c1cccc([N+](=O)[O-])c1 (stereo not given)	-26
C[C@@H]1C[C@H](Nc2ccccc2)c2ccccc2N1C(=O)c1cccnc1	20*
Clc1ccccc1/C=C/c1nc(-c2ccccn2)no1	96*
N#C[C@@H]1[C@H](c2ccc(C#Cc3ccccc3F)cc2)[C@@H](CO)N1C(=O)C1CC1	86*[25 µM]
O=C(c1ccncc1)N1CC[C@@H]2[C@@H](CO)Nc3ccc(-c4ccc(F)cc4)cc3[C@@H]21	+[25 µM]
CN(C)Cc1cn(CC[C@H]2CC[C@@H](NC(=O)Nc3ccccc3F)[C@H](CO)O2)nn1	-3
